The values that follow come from PMC7819943, “Rice protein-binding microarrays: a tool to detect cis-acting elements near promoter regions in rice”.

Whole data set: some 68,000 sequences, median “fluorescence intensity (a.u.)” near 9,100, cut for the highest 2% near 16,000. For the sample, the highest values were picked, then their nearest neighbours and some sequences at random.

In the test the target is OsWRKY34 (Oryza sativa, UniProt Q0JBA9 1-250). Description: protein-binding microarray (RPBM); PBS, 2% BSA, 51.3 ng/ul salmon testes DNA, 50 uM zinc acetate, 200 nM TF, 25 C, 1 h; high values mean tight binding. The note with it: protein: recombinant; tags: N-terminal polyhistidine and DsRed monomer fusion (pET32a); label: CyDye5-dUTP incorporated in the synthesized complementary strand; 3' TTTTT single-stranded linker to array surface; dsDNA, one strand shown. Summed up: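 Transcription factors were made in E. coli BL21-CodonPlus as N-terminal fusions to a polyhistidine tag and DsRed, then purified on Ni–NTA. After primer extension with Cy5-dUTP and blocking with 2% BSA, a custom Agilent array was exposed for 1 h at 25 °C to 200 nM protein in PBS, 2% BSA, salmon testes DNA and 50 µM zinc acetate. Washed arrays were scanned on an Axon 4000B, and the binding signal is per-feature fluorescence intensity in arbitrary units.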
OsWRKY34, sequence (Q0JBA9 entry or part of it): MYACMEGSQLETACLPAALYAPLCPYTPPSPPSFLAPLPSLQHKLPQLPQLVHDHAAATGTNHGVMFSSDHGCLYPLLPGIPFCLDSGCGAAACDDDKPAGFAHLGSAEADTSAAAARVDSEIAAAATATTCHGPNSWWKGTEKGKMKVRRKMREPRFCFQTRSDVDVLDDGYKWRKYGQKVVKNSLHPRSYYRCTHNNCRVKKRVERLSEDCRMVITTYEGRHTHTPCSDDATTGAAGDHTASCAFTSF
For “TTATCAATATCTCTCTCTCGGCGCGTATAGCCGTCGCGCGCGGAGTCACCTAGTGCAG”, the binding signal is 8690 fluorescence intensity (a.u.).

As for “ATATTCCCTCCGTTTTGAAATGTTTGACGCCGTTGACTTTCGGAGTCACCTAGTGCAG”, the binding signal was 17000 fluorescence intensity (a.u.).

Consider “AGTGGGTGGTGGTGGTGGTGGTGGTGCGAGGCCGTCGCTGCGGAGTCACCTAGTGCAG”, for which the binding signal is 20500 fluorescence intensity (a.u.).

Regarding “TCTACGCCGCCGGCGGCGGCGGCGGCGGCAACTGCGGCGCCGGAGTCACCTAGTGCAG”, the binding signal is 47800 fluorescence intensity (a.u.).

Regarding “TCCTCTGGCTTTCTTTTCCCATTTCGTCTCTTGTTTGTTTCGGAGTCACCTAGTGCAG”, the binding signal is 9160 fluorescence intensity (a.u.).

Turning to “TTCGCTCACCTCTCGATCGATCGACCTGCCAACATCAACACGGAGTCACCTAGTGCAG”, the binding signal was 10400 fluorescence intensity (a.u.).

For “GTGTCCTTTTCTTTTTTTTCTTCTTTTCTTTTTCTTTTTCCGGAGTCACCTAGTGCAG”, the binding signal is 9510 fluorescence intensity (a.u.).

In the case of “AATTAACATCACCAATCAGCAATCACCAACCTTGTCATCTCGGAGTCACCTAGTGCAG”, the binding signal was 8970 fluorescence intensity (a.u.).

In the case of “GTTTTTTTTTTTCCTTTCACTTCCTTCCTGGGCTTTATTTCGGAGTCACCTAGTGCAG”, the binding signal is 17300 fluorescence intensity (a.u.).

Take “AGTAGCAGCAGCAGCAGCAGGCAGGAGGGAGTGGGTTTGTCGGAGTCACCTAGTGCAG”: the binding signal was 9600 fluorescence intensity (a.u.).

Consider “AAAAACGTCTCAATTGTAAGCTCACTATCTAACAATTTTCCGGAGTCACCTAGTGCAG”, for which the binding signal was 11200 fluorescence intensity (a.u.).

Turning to “GACCTTTGGGTAGGGGTGGGGATGGGGCGAAATTACTAAACGGAGTCACCTAGTGCAG”, the binding signal was 30300 fluorescence intensity (a.u.).

With “CAGCCCGCCGCCCCGCCCCGCCCCGCCGCAGGTCATTGACCGGAGTCACCTAGTGCAG”, the binding signal is 16400 fluorescence intensity (a.u.).

“TGGTTTTATAGGCGTGGGGTGTGGAGCTTCGAGGGGAAGGCGGAGTCACCTAGTGCAG”: the binding signal was 13900 fluorescence intensity (a.u.).

On to “GATTGAGGGGAATGTTCCATGTTTTGTTGAACTCTTTTCCCGGAGTCACCTAGTGCAG”, for which the binding signal was 9320 fluorescence intensity (a.u.).

In the case of “TGGTCGGGTGTTTTTGTGATTGATGGTTTTGGTAGACGGGCGGAGTCACCTAGTGCAG”, the binding signal was 11200 fluorescence intensity (a.u.).

As to “GGTATAGTTTTATACTGTTTATATCCAACGTTTGACCGTTCGGAGTCACCTAGTGCAG”, the binding signal was 10200 fluorescence intensity (a.u.).

On to “GCTATCTCCATCGTCTCTTTCCTTGACCACAGCGGCAATGCGGAGTCACCTAGTGCAG”, for which the binding signal is 9860 fluorescence intensity (a.u.).

Take “GATGTGCCAATGGTTTCTTTCTCTTTCTTTCTCTTTAAAACGGAGTCACCTAGTGCAG”: the binding signal was 8910 fluorescence intensity (a.u.).

Turning to “CTCTACTATCGATCTTTTTTCCACGTCGGTCGCGGCTTTTCGGAGTCACCTAGTGCAG”, the binding signal was 9580 fluorescence intensity (a.u.).

“TGAAGAGGTGAGTGTTTTAGGGTTTTGGTTGGGGTTTTGACGGAGTCACCTAGTGCAG”: the binding signal was 14600 fluorescence intensity (a.u.).

As to “GGGGCGCCGCCGTTCGTCCTGCTGCTTCCGCCGCATCCTGCGGAGTCACCTAGTGCAG”, the binding signal is 9650 fluorescence intensity (a.u.).

As to “TGGCTGAGCTTCTTTGCGTGTTCTTGTTTGGGTTTTGGGGCGGAGTCACCTAGTGCAG”, the binding signal is 18700 fluorescence intensity (a.u.).

Take “TCATTCCGATTTGGTGGGGTTTGAGTTTGATTGATTCTTTCGGAGTCACCTAGTGCAG”: the binding signal was 19300 fluorescence intensity (a.u.).

As to “CATCGATCGCACTAGTGTCGCTCTCTGGAAGTAATAGCCTCGGAGTCACCTAGTGCAG”, the binding signal is 8110 fluorescence intensity (a.u.).

Consider “CGTGGTGGTGGTAGGGGAGGGGATGGATGATATGGCGTGACGGAGTCACCTAGTGCAG”, for which the binding signal was 22400 fluorescence intensity (a.u.).

With “CTGTATCCATCCCTAAATATTTGACGCCGTTGACTTTTCTCGGAGTCACCTAGTGCAG”, the binding signal was 25600 fluorescence intensity (a.u.).

For the sequence “CTGTTACTTCACAGTTATTTTTGTTGGGTGGGGACGTGGGCGGAGTCACCTAGTGCAG”, the binding signal was 12600 fluorescence intensity (a.u.).

Take “ACTGGCTTTGCTATGATCTTTTGCTATCGCCCAACCGTTACGGAGTCACCTAGTGCAG”: the binding signal is 8690 fluorescence intensity (a.u.).

Turning to “CACTCTCTCTCGCTGTCTTTCTCTCCTTCCATTTCATTTCCGGAGTCACCTAGTGCAG”, the binding signal is 8250 fluorescence intensity (a.u.).

For “GAGAGAGGAAGAACAGTACGTGTCTAGGGGCATTTTGGTACGGAGTCACCTAGTGCAG”, the binding signal is 9700 fluorescence intensity (a.u.).

On to “CGGCGCGCCGTGATTGTGCCTGATTGGGGTGGGGTTGGGGCGGAGTCACCTAGTGCAG”, for which the binding signal is 25300 fluorescence intensity (a.u.).

“TTCTTTTCGGTTGATTGTTTTTCTTTGTATTTCAGTGTTGCGGAGTCACCTAGTGCAG”: the binding signal was 9180 fluorescence intensity (a.u.).

As to “TTAGTATAGCTGTATTCTTCCCAACTTCCTATTTTCCTCTCGGAGTCACCTAGTGCAG”, the binding signal is 8540 fluorescence intensity (a.u.).

Regarding “ACGCTGTTGATTTTTTTAAACATGTTTGACCGTTCGTCTTCGGAGTCACCTAGTGCAG”, the binding signal is 13200 fluorescence intensity (a.u.).

Take “TTGTGGGAGGAGGGGATGGAATGATGATGACTCTGTTTTTCGGAGTCACCTAGTGCAG”: the binding signal was 8200 fluorescence intensity (a.u.).

As to “CTGCGGGGAGGTGTAGGAGGAGGAGGGCGGAGGAGGTGGTCGGAGTCACCTAGTGCAG”, the binding signal is 8780 fluorescence intensity (a.u.).

Turning to “CACCGCCGAACGCACGATTTCTTCCCGACGCTGTCACTTGCGGAGTCACCTAGTGCAG”, the binding signal is 8190 fluorescence intensity (a.u.).

Consider “CAACCCCACCGCCGCCGCCGCAAACCGTCTCGCCGTCGCCCGGAGTCACCTAGTGCAG”, for which the binding signal was 11600 fluorescence intensity (a.u.).

On to “CCGCCCTTAGACAGGCCCCGCCTCCGCCTCCGCGCCCACCCGGAGTCACCTAGTGCAG”, for which the binding signal is 27800 fluorescence intensity (a.u.).

With “GCGCGGCGGCGGTGGGGTGGTAGTGGTGGTGGGTGGAATGCGGAGTCACCTAGTGCAG”, the binding signal is 13500 fluorescence intensity (a.u.).

For “AGATAGTGGTGGTGGTCTGTGCATCGTTGACTTGATCATGCGGAGTCACCTAGTGCAG”, the binding signal is 10900 fluorescence intensity (a.u.).
